Results published in PubChem BioAssay.
Activity calls are given as the source filed them. Unless noted, no rule for the calls is given here.

Experiments:
[1] = anti-His antibody binders, primary screen, artefact control for SMM control protein annotation, biochemical, small-molecule microarray, 635 nm fluorescence (AID 1128); conditions: anti-His Alexa647 antibody binding, higher = more signal;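 also: score merges feature fluorescence with signal-to-noise for each printed compound spot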
[2] = test system: Human papillomavirus type 1a E7 protein (residues 1-88); test: HPV1a E7 small-molecule binders, primary screen, biochemical, small-molecule microarray, residues 1-88, 635 nm (AID 1129); conditions: small-molecule microarray binding, fluorescence 635 nm; higher = more signal
[3] = biological target: Focal adhesion kinase 1 (Homo sapiens) (UniProt Q05397); test: small-molecule microarray binders of FAK, primary screen, biochemical, 635/667 nm fluorescence, BSA, DTT (AID 1130); conditions: PTK2 binding, 635 nm fluorescence, higher = more signal;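 also: composite of spot emission at 667 nm and signal to noise over triplicate slides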
[4] = test system: Fibrinogen (Alexa647-labelled); test: fibrinogen binders on compound microarrays, profiling panel, artefact control for SMM control-protein annotation, biochemical, small-molecule microarray, 635/667 nm fluorescence (AID 1131); conditions: fibrinogen-A647 binding fluorescence, higher = more signal;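 also: z-score merges 667 nm fluorescence with per-spot signal-to-noise over triplicate slides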
[5] = biological target: Follistatin (Homo sapiens) (UniProt P19883); test: follistatin binders on small-molecule microarrays, primary screen, biochemical, small-molecule microarray, 635/667 nm fluorescence (AID 1132); conditions: FST binding, 635 nm fluorescence, higher = more signal
[6] = biological target: Fibroblast growth factor 2 (Homo sapiens) (UniProt P09038); test: FGF2 binders on small-molecule microarrays, primary screen, biochemical, small-molecule microarray, 635/667 nm fluorescence (AID 1133); conditions: small-molecule microarray binding, FGF2, fluorescence 635/667; higher = more signal
[7] = mitochondrial membrane potential change in A549 cells, profiling panel, cell-based, JC-1 fluorescence, basal, 24 h, 100 nL (AID 1138); conditions: higher = more signal;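 also: A549 lung adenocarcinoma cells under basal conditions with no added stimulus; test concentration not given here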
Lefty1 = Lefty1 binders on small-molecule microarrays, primary screen, biochemical, small-molecule microarray, 635/667 nm fluorescence (AID 1139); conditions: small-molecule microarray binding, fluorescence 635/667; higher = more signal
[8] = test system: wheat germ agglutinin (Triticum aestivum), Alexa647-labelled; test: wheat germ agglutinin binders on compound microarrays, profiling panel, artefact control for SMM control-protein annotation, biochemical, small-molecule microarray, 635/667 nm fluorescence (AID 1140); conditions: WGA-A647 binding, 635 nm fluorescence, higher = more signal;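 also: score merges 667 nm feature emission with signal to noise over triplicate slides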
[9] = biological target: Luciferin 4-monooxygenase (Photinus pyralis) (UniProt P08659); test: firefly luciferase enzyme inhibitors, primary screen, biochemical, luminescence, purified enzyme, 2006 set (AID 1141); conditions: SteadyGlo luminescence, 30 min, higher = more signal, called active from +8 up or from −8 down;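 also: cell-free assay with purified firefly luciferase at 100 ng per well in PBS; test concentration not given here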
[10] = test system: Wnt5a (protein binding on small-molecule microarray); test: Wnt5a binders on small-molecule microarray, primary screen, biophysical, 635/667 nm fluorescence (AID 1142); conditions: 635 nm fluorescence, higher = more signal;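 also: fluorescence read at 667 nm with signal to noise per printed feature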
[11] = cell viability in Huh7 cells, primary screen, cytotoxicity control for HCV replication inhibitor project, CellTiter-Glo luminescence, basal, 48 h (AID 1143); conditions: Huh7 HCV replicon, higher = more signal, called active from +8 up or from −8 down;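 also: Huh7 hepatoma cells carrying a hepatitis C replication reporter with no stimulus; test concentration not given here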
[12] = P. aeruginosa biofilm formation inhibitors, primary screen, PAO1 strain, BacTiter-Glo luminescence, LB-PBS (AID 1144); conditions: 12 h, higher = more signal
[13] = CREB reporter modulators without forskolin, primary screen, cell-based, PC12, CRE-LacZ reporter, unstimulated (AID 1145); conditions: no forskolin, luminescence, 4.5 h, higher = more signal, called active from +8 up or from −8 down
[14] = CREB reporter modulators under forskolin, primary screen, cell-based, PC12, CRE-LacZ reporter, forskolin-stimulated (AID 1146); conditions: luminescence, 4.5 h, higher = more signal, called active from +8 up or from −8 down;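 also: PC12 cells with 6xCRE LacZ reporter stimulated by forskolin 10 µM; beta-galactosidase reporter signal reflecting CREB driven transcription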
[15] = biological target: Streptavidin (Streptomyces avidinii) (UniProt P22629); test: streptavidin binders on small-molecule microarray, primary screen, artefact control for SMM compound annotation, biophysical, 635/667 nm fluorescence (AID 1147); conditions: streptavidin binding, higher = more signal;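 also: signal reflects streptavidin binding to arrayed compounds as a control protein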
[16] = small-molecule binders of probe aInhba, primary screen, biochemical, small-molecule microarray, 635/667 nm fluorescence (AID 1148); conditions: higher = more signal;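 also: score merges 667nm spot fluorescence with signal-to-noise for antibody binding to printed compounds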
Torsin-1A (Homo sapiens) [17] = biological target: Torsin-1A (Homo sapiens) (UniProt O14656); test: torsin A binders from cell lysate, primary screen, small-molecule microarray, wild-type, 635/667 nm (AID 1149); conditions: COS7 hTOR1A-WT lysate, 635 nm fluorescence, higher = more signal
Torsin-1A (Homo sapiens) [18] = biological target: Torsin-1A (Homo sapiens) (UniProt O14656); test: small-molecule binders of mutant TOR1A in lysate, primary screen, cell lysate, small-molecule microarray, COS7 lysate, 635/667 nm fluorescence (AID 1150); conditions: COS7 hTOR1A mutant lysate, 635 nm fluorescence, higher = more signal;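 also: score pools 667 nm emission and signal to noise measuring lysate protein binding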
[19] = test system: Sonic hedgehog protein (Shh); test: small-molecule binders of Shh protein, primary screen, biochemical, small-molecule microarray, 635/667 nm fluorescence (AID 1151); conditions: small-molecule microarray binding, 635 nm fluorescence; higher = more signal;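 also: Shh protein binding to compounds spotted on small-molecule microarray slides; score combines spot fluorescence intensity with signal-to-noise across triplicate slides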

Sequence of Torsin-1A (Homo sapiens) (O14656 whole entry, looked up): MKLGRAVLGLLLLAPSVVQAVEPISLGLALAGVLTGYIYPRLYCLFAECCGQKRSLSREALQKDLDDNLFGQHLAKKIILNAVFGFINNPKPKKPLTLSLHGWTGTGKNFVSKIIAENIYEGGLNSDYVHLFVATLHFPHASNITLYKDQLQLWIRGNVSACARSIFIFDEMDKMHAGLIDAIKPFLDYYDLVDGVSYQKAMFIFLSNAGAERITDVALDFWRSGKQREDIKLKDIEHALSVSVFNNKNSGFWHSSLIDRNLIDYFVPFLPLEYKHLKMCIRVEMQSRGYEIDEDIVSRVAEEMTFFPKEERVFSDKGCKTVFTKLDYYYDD
Sequence of Luciferin 4-monooxygenase (Photinus pyralis) (P08659 whole entry, looked up): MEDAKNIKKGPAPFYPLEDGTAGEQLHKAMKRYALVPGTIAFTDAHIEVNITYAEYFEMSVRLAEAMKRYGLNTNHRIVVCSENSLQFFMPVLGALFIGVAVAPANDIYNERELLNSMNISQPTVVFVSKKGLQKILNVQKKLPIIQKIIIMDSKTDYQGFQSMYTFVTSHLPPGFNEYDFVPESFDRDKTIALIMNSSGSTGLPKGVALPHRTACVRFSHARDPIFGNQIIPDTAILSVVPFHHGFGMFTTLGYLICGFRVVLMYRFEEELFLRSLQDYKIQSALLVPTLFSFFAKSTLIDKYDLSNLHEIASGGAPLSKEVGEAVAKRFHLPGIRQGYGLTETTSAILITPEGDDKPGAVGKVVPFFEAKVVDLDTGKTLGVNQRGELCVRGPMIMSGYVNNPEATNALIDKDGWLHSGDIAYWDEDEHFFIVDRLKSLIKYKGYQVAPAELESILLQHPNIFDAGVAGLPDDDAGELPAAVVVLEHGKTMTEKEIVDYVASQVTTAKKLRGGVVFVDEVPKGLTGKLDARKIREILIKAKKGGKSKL
Sequence of Focal adhesion kinase 1 (Homo sapiens) (Q05397 whole entry, looked up): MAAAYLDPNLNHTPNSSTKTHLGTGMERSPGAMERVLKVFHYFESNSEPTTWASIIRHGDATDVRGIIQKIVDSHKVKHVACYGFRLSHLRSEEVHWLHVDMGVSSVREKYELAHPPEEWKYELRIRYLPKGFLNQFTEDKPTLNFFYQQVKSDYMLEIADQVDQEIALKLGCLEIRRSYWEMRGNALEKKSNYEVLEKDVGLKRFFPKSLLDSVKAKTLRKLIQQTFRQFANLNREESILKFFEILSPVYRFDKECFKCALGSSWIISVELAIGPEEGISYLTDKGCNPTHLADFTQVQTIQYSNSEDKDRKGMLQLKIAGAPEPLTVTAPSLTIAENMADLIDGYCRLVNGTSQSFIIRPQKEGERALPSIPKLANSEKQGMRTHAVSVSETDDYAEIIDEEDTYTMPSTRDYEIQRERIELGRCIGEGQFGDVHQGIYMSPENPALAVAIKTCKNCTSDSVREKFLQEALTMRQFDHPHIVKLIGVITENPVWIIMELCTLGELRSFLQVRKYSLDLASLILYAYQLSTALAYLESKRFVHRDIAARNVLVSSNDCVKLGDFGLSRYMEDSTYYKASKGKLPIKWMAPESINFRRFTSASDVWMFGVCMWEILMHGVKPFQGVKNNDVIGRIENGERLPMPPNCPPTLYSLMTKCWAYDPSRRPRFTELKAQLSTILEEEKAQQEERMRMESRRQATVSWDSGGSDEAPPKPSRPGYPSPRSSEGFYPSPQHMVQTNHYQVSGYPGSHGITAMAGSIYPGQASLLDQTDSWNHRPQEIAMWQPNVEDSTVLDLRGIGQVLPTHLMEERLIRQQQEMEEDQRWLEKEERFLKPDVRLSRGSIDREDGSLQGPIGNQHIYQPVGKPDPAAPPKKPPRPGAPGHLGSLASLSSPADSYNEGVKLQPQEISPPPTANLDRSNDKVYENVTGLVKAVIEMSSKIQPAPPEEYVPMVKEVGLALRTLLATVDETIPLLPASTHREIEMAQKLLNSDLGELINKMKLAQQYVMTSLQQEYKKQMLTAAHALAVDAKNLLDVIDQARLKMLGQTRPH
Sequence of Streptavidin (Streptomyces avidinii) (P22629 whole entry, looked up): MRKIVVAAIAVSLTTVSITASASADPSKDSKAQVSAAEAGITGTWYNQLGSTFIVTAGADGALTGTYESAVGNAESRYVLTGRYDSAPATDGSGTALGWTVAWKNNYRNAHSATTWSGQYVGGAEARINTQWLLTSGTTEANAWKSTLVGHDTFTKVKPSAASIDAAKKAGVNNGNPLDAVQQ
Sequence of Follistatin (Homo sapiens) (P19883 whole entry, looked up): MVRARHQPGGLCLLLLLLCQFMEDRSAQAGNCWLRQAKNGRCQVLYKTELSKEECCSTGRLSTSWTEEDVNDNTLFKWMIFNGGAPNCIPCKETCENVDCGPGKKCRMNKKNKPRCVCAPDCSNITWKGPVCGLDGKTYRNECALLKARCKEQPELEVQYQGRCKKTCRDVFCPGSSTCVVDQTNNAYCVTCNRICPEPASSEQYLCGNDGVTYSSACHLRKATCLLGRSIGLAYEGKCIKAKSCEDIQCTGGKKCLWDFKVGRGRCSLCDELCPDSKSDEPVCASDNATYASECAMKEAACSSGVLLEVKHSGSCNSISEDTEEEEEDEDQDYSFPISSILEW
Sequence of Fibroblast growth factor 2 (Homo sapiens) (P09038 whole entry, looked up): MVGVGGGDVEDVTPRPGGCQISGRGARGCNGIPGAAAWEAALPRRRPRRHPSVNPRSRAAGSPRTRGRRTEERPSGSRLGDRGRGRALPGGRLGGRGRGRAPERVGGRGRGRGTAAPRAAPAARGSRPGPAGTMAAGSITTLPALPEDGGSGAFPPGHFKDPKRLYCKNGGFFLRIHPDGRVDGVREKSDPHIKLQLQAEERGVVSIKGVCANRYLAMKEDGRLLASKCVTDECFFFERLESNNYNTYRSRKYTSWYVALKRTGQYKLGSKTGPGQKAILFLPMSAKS

SMILES | composite z-score [1] | composite z-score [2] | composite z-score [3] | composite z-score [4] | composite z-score [5] | composite z-score [6] | z-score [7] | composite z-score (Lefty1) | composite z-score [8] | z-score [9] | composite z-score [10] | z-score [11] | z-score [12] | z-score [13] | z-score [14] | composite z-score [15] | composite z-score [16] | composite z-score (Torsin-1A (Homo sapiens) [17]) | composite z-score (Torsin-1A (Homo sapiens) [18]) | composite z-score [19]
C[C@@H]1C=CCC(=O)OC[C@H](C)C(=O)N2CCC[C@H]2C(=O)OC1 | 2.67 | 0.589 | -0.344 | -0.592 | 1.31 | 1.74 | -0.741 | 1.59 | -0.273 | 1.1 (inactive) | 0.15 | 0.111 (inactive) | -0.736 (inactive) | -0.264 (inactive) | -0.0697 (inactive) | 0.245 | -0.21 | 3.08 | 2.85 | 2.33
C=CC[C@@H]1C=C[C@H](ON=Cc2ccc(C(=O)N3[C@H](c4ccc(C)cc4)[C@@H](C)CC[C@H]3C(=O)OC)cc2)[C@@H](CO)O1 | -0.672 | 0.973 | 0.181 | 0.302 | 0.333 | 0.646 | -0.154 | 0.387 | 0.0608 | 1.27 (inactive) | 0.14 | -1.33 (inactive) | 0.694 (inactive) | 3.89 (inactive) | 0.062 (inactive) | -0.161 | -0.0791 | -0.0434 | 0.0034 | 0.68
CCc1cc2c(nc1CC)CCN(CCC(C)=NOC[C@@H](O)[C@H]1O[C@@H]3OC(C)(C)O[C@@H]3[C@H]1O)C2 | 0.29 | -0.0321 | -0.113 | 0.572 | 0.187 | 0.106 | 0.489 | 0.446 | 0.878 | -0.0353 (inactive) | 0.146 | 0.731 (inactive) | -0.319 (inactive) | 0.006 (inactive) | 0.347 (inactive) | 0.18 | -0.0216 | 0.3 | 0.101 | 0.528
O=C1[C@H]2[C@H]3[C@H](O)[C@H](O)CC(=NOCc4ccccc4)[C@H]3CC[C@H]2C(=O)N1c1ccc(F)cc1F | 0.492 | -0.0368 | 0.145 | -0.898 | -0.273 | 0.0342 | -0.206 | -0.0947 | 0.146 | 0.522 (inactive) | -0.0542 | -0.627 (inactive) | -0.665 (inactive) | -0.926 (inactive) | -0.14 (inactive) | -0.899 | -0.536 | -0.0184 | -0.013 | -0.311
CN1C(=O)[C@@]2(CCC(=O)OC(C)(C)C)N=C(c3ccc(OCCCO)cc3)O[C@H]2c2ccccc21 | 1.87 | 1.17 | 0.102 | 0.411 | 1.36 | 0.611 | 1.33 | 0.369 | 0.761 | -2.62 (inactive) | 0.0942 | -4.68 (inactive) | -1.73 (inactive) | 0.652 (inactive) | -1.92 (inactive) | -0.235 | 0.0649 | -0.132 | 0.43 | 1.5
CO[C@H]1COC(=O)[C@@H]2CCCN2C(=O)[C@@H](C)COC(=O)CC=C[C@@H]1C | 1.42 | -0.217 | -0.114 | 0.112 | 1.02 | 1.46 | -0.409 | 0.898 | -0.114 | 1.29 (inactive) | 0.055 | 0.321 (inactive) | -0.556 (inactive) | -0.892 (inactive) | -0.0307 (inactive) | 0.457 | -0.0136 | 1.24 | 0.219 | 2.14
CCCCCN1CC=CC23O[C@@H]4C=CCOC(=O)[C@@H]4[C@H]2C(=O)N(CCCCCCO)[C@@H]3C1=O (stereo not given in full) | 0.309 | -0.381 | -0.236 | -1.04 | -2.23 | -1.49 | 0.421 | -1.05 | -0.416 | 0.294 (inactive) | -0.485 | 0.0442 (inactive) | 0.851 (inactive) | -0.342 (inactive) | 0.124 (inactive) | -0.976 | -0.15 | -1.78 | -0.966 | -0.837
CO[C@@H]1COC(=O)[C@H](C)NC(=O)[C@@H](C)COC(=O)CCC[C@H]1C | -0.356 | 0.0754 | 0.574 | -0.796 | 0.775 | 0.851 | -0.816 | 0.784 | 0.405 | 0.981 (inactive) | -0.0361 | -0.639 (inactive) | 0.019 (inactive) | 0.085 (inactive) | 0.396 (inactive) | -0.185 | -0.128 | 0.738 | 0.462 | 1.24
COCCOC(=O)N1C(=O)[C@@]2(c3cc(C#Cc4ccc(OC)cc4)ccc31)[C@H](C(=O)N1CCN(c3ncccn3)CC1)[C@H]1C(=O)O[C@H](c3ccccc3)[C@H](c3ccccc3)N1[C@@H]2c1ccc(OCCO)cc1 | 0.233 | 0.202 | 0.253 | 0.274 | 1.26 | 1.06 | -1.15 | 0.786 | 0.769 | -0.411 (inactive) | 0.044 | -0.151 (inactive) | -0.118 (inactive) | -0.606 (inactive) | -0.242 (inactive) | 0.531 | 0.397 | -0.0983 | 0.33 | 1
COc1cccc([C@@H]2Oc3ccc(Br)cc3C(=O)[C@H]2O)c1 | 0.26 | 0.615 | 0.586 | 0.946 | 0.453 | 0.267 | 1.08 | 0.732 | 0.282 | -3.5 (inactive) | 0.134 | -3.91 (inactive) | -0.591 (inactive) | 4.08 (inactive) | 0.136 (inactive) | 0.286 | -0.089 | 0.561 | 1.1 | 0.936
